Laboratory results from PubChem BioAssay (NCATS).
Inconclusive results are not listed. Active and inactive are the calls of the source. Unless noted, calls follow the shape of the full dose curve.

Legend:
[1] = qHTS for Inhibitors of the Functional Ribonucleoprotein Complex (vRNP) of Lassa (LASV) Arenavirus: LASV Primary Screen - GLuc reporter signal (AID 1347082; calls by dose curve; tested in HEK293 reporter line; also: nearly all actives have a fitted effect of over 60% in size)
[2] = qHTS for Inhibitors of the Functional Ribonucleoprotein Complex (vRNP) of Lassa (LASV) Arenavirus: Viability assay - alamar blue signal for LASV Primary Screen (AID 1347083; calls by dose curve; tested in HEK293 reporter line; also: nearly all actives have a fitted effect of over 80% in size)
[3] = qHTS for Inhibitors of the Functional Ribonucleoprotein Complex (vRNP) of Lymphocytic Choriomeningitis Arenaviruses (LCMV): Viability assay - alamar blue signal for LCMV Primary Screen (AID 1347085; calls by dose curve; tested in HEK293 reporter line; also: nearly all actives have a fitted effect of over 80% in size)
[4] = target: Nucleoprotein (Lymphocytic choriomeningitis virus (strain Armstrong)) (UniProt P09992); test: qHTS for Inhibitors of the Functional Ribonucleoprotein Complex (vRNP) of Lymphocytic Choriomeningitis Arenaviruses (LCMV): LCMV Primary Screen - GLuc reporter signal (AID 1347086); also: nearly all actives have a fitted effect of over 70% in size
% is scaled to controls: 0 for no effect and ±100 for the full control effect.
Also: series mostly up to about 57 µM.

Chain of Nucleoprotein (Lymphocytic choriomeningitis virus (strain Armstrong)) (P09992 whole entry, looked up): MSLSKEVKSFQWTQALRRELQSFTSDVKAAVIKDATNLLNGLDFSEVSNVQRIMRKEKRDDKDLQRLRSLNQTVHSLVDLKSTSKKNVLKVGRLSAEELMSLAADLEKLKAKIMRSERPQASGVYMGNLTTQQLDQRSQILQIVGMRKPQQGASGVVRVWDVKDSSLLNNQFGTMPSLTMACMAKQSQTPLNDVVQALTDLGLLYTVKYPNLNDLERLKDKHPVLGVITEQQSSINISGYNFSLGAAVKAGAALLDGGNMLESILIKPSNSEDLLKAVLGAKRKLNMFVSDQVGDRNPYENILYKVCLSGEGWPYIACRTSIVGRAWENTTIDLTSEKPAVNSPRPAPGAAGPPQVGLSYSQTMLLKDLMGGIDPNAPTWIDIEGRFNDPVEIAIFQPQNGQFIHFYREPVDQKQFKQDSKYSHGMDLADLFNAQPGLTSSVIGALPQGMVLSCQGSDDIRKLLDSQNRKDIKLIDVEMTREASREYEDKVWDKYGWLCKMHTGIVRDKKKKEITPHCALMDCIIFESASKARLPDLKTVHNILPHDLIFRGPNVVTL

CCCCCC(C)O (stereo not given)
inactive: Potency [1] | Potency [2] | Potency [3] | Potency [4]

C[C@]12C=CC(=O)C=C1CC[C@@H]1[C@@H]2[C@@H](O)C[C@@]2(C)[C@@H]1CC[C@]2(O)C(=O)CO
inactive: Potency [1] | Potency [2] | Potency [3] | Potency [4]

c1csc(-c2ccc(-c3cccs3)s2)c1
inactive: Potency [1] | Potency [2] | Potency [3] | Potency [4]

CC1=CC(=O)[C@H]2C[C@@H]1C2(C)C
inactive: Potency [1] | Potency [2] | Potency [3] | Potency [4]

CC1(C)C=Cc2c(ccc(C(=O)/C=C/c3ccccc3)c2O)O1
inactive: Potency [1] | Potency [2] | Potency [3] | Potency [4]

CC1CCC[C@H](O)CCCCCc2cc(O)cc(O)c2C(=O)O1 (stereo not given in full)
inactive: Potency [1] | Potency [2] | Potency [3] | Potency [4]

N[C@H](C(=O)O)c1ccc(O)c(C(=O)O)c1
inactive: Potency [1] | Potency [2] | Potency [3] | Potency [4]

CCCCC[C@H](O)/C=C/C=C\C/C=C\C=C\[C@@H](O)CCCC(=O)O
inactive: activity change, negative = inhibition [1] 2.34% [at 0.757 µM] | activity change, negative = reduced viability [2] 18.4% [at 0.757 µM] | activity change, negative = lower viability [3] 2.14% [at 0.757 µM] | activity change, negative = inhibition [4] 18.8% [at 0.757 µM]

CNCC(N)C(=O)O (stereo not given)
inactive: Potency [1] | Potency [2] | Potency [3] | Potency [4]

Cc1c(O)ccoc1=O
inactive: Potency [1] | Potency [2] | Potency [3] | Potency [4]

O=C(Nc1cc2cc[nH]c2cn1)c1ccccc1
inactive: Potency [1] | Potency [2] | Potency [3] | Potency [4]

COC(=O)c1cc(OC)cc(O)c1C(=O)c1c(O)cc(C)cc1O
inactive: Potency [1] | Potency [2] | Potency [3] | Potency [4]

COC1[C@@H](O[C@@H]2O[C@H](C)[C@@H](O[C@H]3C[C@@](C)(O)[C@H](OC(=O)CC(C)C)[C@H](C)O3)[C@H](N(C)C)[C@H]2O)[C@@H](CC=O)C[C@@H](C)[C@@H](O)/C=C/C=C/C[C@@H](C)OC(=O)C[C@H]1OC(C)=O (stereo not given in full)
inactive: Potency [1] | Potency [2] | Potency [3] | Potency [4]

CCC(C)(O)C(=O)N[C@H]1CCCN1C(=O)/C=C/c1ccccc1 (stereo not given in full)
inactive: Potency [1] | Potency [2] | Potency [3] | Potency [4]

COc1cc2c(cc1O)CC[n+]1cc3c(OC)c(OC)ccc3cc1-2
inactive: Potency [1] | Potency [2] | Potency [3] | Potency [4]

NCc1ccccc1
inactive: Potency [1] | Potency [2] | Potency [3] | Potency [4]

O=C(/C=C/c1ccccc1)OCCc1ccccc1
inactive: Potency [1] | Potency [2] | Potency [3] | Potency [4]

C[C@@H]1C(=O)CC2C(C)(C)CCC[C@]2(C)[C@@]1(O)CCc1ccoc1 (stereo not given in full)
inactive: Potency [1] | Potency [2] | Potency [3] | Potency [4]

CC(C)=CCCC(C)CC=O (stereo not given)
inactive: Potency [1] | Potency [2] | Potency [3] | Potency [4]

Nc1nc2c(ncn2[C@@H]2O[C@H](COP(=O)(O)OP(=O)(O)OP(=O)(O)O)[C@@H](O)C2O)c(=O)[nH]1 (stereo not given in full)
inactive: Potency [1] | Potency [2] | Potency [3] | Potency [4]

CC[C@H]1NC(=O)[C@@H](NC(=O)c2ncccc2O)[C@@H](C)OC(=O)[C@H](c2ccccc2)NC(=O)[C@@H]2CC(=O)CCN2C(=O)[C@H](Cc2ccccc2)N(C)C(=O)[C@@H]2CCCN2C1=O
inactive: Potency [1] | Potency [2] | Potency [3] | Potency [4]

CC12C=CC(=O)C=C1CCC1C2C(=O)CC2(C)C(=O)CCC12 (stereo not given)
inactive: Potency [1] | Potency [2] | Potency [3] | Potency [4]

CC(C)=CCCC(C)CCOC=O (stereo not given)
inactive: Potency [1] | Potency [2] | Potency [3] | Potency [4]

CC(C)=CCC[C@](C)(O[C@@H]1O[C@H](CO)[C@@H](O)[C@H](O)[C@H]1O)[C@H]1CC[C@]2(C)[C@@H]1[C@H](O)C[C@@H]1[C@@]3(C)CC[C@H](O[C@@H]4O[C@H](CO)[C@@H](O)[C@H](O)[C@H]4O[C@@H]4O[C@H](CO)[C@@H](O)[C@H](O)[C@H]4O)C(C)(C)[C@@H]3[C@@H](O)C[C@]12C
inactive: Potency [1] | Potency [2] | Potency [3] | Potency [4]

CC1=C2C(=O)C3C(CC=C4CC(O)CCC43C)C2CCC12OC1CC(C)CNC1C2C (stereo not given)
inactive: Potency [1] | Potency [2] | Potency [3] | Potency [4]

C[C@H]1C[C@H]2[C@@H]3CCC4=CC(=O)C=C[C@]4(C)[C@@H]3C(=O)C[C@]2(C)[C@@]1(O)C(=O)CO
inactive: Potency [1] | Potency [2] | Potency [3] | Potency [4]

C=C1CC/C=C(\C)CC[C@@H]2[C@@H]1CC2(C)C
inactive: Potency [1] | Potency [2] | Potency [3] | Potency [4]

O=C(O)[C@H](O)[C@@H](O)C(=O)O
inactive: Potency [1] | Potency [2] | Potency [3] | Potency [4]

C[C@H]1[C@H](C)CC[C@]2(C(=O)O)CC[C@]3(C)C(=CC[C@@H]4[C@@]5(C)C[C@@H](O)[C@H](O)C(C)(C)[C@@H]5CC[C@]43C)[C@H]12
inactive: Potency [1] | Potency [2] | Potency [3] | Potency [4]

C/C=C/c1cc(OC)c2c(c1)[C@H](C)[C@@H](c1ccc(O)c(OC)c1)O2
inactive: Potency [1] | Potency [2] | Potency [3] | Potency [4]
